According to the supplement of paper PMC11732987, “Enantioselective OTUD7B fragment discovery through chemoproteomics screening and high-throughput optimisation” (Communications Chemistry, 2025):

Experiments:
Experiment in all cases: log2 ratio of Biotin-Ahx-Ub-VS probe labelling (fragment/DMSO); higher = less target engagement (more negative = stronger competition), active = hit call of the paper (q ≤ 0.05, log2 ratio ≤ -1)
Conditions in all cases: compound concentration: 200 uM; treatment time: 3 h
USP42 = molecular target: T1, USP42 (UniProt Q9H9J4)
T1 sequence (whole entry): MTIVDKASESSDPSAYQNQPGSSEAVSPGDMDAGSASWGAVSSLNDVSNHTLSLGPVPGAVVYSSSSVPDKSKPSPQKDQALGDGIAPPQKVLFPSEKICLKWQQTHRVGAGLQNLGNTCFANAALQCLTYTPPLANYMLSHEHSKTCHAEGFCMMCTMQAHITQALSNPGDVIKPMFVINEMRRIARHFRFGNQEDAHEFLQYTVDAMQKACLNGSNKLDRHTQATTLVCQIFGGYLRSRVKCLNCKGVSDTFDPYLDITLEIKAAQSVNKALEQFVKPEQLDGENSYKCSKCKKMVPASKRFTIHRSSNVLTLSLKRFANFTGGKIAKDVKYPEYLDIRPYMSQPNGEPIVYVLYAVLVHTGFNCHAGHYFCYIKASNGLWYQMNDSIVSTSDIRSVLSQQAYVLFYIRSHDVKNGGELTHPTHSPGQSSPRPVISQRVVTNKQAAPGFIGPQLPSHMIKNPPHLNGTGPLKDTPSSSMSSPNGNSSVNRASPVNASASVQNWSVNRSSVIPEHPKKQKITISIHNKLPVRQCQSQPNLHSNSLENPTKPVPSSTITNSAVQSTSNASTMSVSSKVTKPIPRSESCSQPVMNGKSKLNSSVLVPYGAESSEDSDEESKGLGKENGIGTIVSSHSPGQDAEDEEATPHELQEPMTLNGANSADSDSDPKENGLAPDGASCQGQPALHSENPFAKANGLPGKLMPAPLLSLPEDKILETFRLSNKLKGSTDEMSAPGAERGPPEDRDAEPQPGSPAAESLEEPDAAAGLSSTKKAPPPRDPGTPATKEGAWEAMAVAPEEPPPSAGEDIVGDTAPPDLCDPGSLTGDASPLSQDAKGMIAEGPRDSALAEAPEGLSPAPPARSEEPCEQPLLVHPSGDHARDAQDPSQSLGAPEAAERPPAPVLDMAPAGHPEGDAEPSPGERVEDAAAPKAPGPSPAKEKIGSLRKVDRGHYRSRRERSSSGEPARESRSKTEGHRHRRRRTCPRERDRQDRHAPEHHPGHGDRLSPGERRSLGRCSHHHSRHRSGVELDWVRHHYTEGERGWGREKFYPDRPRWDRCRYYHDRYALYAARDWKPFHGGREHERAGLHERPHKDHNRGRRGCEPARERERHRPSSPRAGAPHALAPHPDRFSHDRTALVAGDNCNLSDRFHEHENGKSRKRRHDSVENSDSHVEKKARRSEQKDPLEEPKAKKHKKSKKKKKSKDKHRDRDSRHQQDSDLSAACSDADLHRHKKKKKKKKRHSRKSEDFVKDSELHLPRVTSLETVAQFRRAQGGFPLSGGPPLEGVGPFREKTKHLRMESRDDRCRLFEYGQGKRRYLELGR
Outline: (§1)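 HEK293T lysate (495 µg per sample, in Tris/CHAPS/IGEPAL buffer with protease inhibitors) was exposed in triplicate for 3 h to fragment at 200 µM or to vehicle, then to Biotin-Ahx-Ub-VS at 0.5 µM final for 1 h. Labelled DUBs were enriched on NeutrAvidin, digested with LysC and trypsin, and analysed by diaPASEF LC-MS/MS. Spectronaut label-free quantities were normalised to the global median, and values are average log2 ratios of fragment over vehicle from an unpaired t-test. Only proteins with ≥2 unique peptides were used.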

USP46 = USP46 (UniProt P62068)
USP46, sequence (P62068 whole entry): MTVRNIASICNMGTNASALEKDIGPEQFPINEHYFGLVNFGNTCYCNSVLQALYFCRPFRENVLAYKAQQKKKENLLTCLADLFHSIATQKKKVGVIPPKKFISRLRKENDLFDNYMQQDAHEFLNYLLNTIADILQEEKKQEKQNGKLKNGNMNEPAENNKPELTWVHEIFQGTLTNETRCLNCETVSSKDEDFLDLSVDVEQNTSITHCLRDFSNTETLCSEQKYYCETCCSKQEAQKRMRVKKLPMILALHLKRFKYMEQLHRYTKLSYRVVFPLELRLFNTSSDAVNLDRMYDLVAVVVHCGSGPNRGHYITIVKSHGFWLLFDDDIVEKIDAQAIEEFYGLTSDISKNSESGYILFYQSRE
Outline: as §1

USP47 = molecular target: T2, USP47 (UniProt Q96K76)
T2 sequence (whole entry): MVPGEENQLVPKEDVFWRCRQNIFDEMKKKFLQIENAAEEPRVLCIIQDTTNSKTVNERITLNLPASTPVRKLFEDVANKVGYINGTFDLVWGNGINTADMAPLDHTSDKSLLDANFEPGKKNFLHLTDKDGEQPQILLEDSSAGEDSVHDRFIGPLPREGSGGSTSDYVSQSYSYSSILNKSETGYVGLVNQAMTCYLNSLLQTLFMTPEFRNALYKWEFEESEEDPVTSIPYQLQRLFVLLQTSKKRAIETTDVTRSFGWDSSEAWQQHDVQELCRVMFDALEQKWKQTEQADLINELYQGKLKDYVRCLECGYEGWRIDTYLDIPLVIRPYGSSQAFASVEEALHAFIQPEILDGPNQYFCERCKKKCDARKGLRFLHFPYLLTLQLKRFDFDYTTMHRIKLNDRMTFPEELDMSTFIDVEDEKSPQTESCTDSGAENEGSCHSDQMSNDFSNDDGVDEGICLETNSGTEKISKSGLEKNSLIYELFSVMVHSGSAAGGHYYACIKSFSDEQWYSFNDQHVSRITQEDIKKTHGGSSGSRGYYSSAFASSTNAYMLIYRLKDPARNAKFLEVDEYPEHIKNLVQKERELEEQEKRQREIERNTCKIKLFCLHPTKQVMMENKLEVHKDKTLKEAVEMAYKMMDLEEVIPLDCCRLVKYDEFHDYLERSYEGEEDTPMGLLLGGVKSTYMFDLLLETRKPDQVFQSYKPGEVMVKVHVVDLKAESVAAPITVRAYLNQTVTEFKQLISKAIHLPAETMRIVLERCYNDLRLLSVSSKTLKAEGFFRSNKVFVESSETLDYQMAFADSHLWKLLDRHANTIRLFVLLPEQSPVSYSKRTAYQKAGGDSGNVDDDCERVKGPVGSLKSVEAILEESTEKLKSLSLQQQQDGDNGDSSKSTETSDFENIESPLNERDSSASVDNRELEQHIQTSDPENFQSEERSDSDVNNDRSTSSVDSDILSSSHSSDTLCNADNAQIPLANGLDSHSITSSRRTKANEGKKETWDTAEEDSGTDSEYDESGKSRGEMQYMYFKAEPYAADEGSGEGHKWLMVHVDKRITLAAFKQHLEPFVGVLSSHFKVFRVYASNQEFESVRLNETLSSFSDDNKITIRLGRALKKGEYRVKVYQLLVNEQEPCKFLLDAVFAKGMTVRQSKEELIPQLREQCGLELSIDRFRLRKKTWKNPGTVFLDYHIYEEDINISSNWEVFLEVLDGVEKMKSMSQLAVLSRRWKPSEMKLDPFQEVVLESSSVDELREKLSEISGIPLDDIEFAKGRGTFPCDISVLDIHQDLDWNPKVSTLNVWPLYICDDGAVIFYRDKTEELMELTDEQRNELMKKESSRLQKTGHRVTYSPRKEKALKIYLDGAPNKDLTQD
Outline: as §1

USP48 = molecular target: T3, USP48 (UniProt Q86UV5)
T3 sequence (whole entry): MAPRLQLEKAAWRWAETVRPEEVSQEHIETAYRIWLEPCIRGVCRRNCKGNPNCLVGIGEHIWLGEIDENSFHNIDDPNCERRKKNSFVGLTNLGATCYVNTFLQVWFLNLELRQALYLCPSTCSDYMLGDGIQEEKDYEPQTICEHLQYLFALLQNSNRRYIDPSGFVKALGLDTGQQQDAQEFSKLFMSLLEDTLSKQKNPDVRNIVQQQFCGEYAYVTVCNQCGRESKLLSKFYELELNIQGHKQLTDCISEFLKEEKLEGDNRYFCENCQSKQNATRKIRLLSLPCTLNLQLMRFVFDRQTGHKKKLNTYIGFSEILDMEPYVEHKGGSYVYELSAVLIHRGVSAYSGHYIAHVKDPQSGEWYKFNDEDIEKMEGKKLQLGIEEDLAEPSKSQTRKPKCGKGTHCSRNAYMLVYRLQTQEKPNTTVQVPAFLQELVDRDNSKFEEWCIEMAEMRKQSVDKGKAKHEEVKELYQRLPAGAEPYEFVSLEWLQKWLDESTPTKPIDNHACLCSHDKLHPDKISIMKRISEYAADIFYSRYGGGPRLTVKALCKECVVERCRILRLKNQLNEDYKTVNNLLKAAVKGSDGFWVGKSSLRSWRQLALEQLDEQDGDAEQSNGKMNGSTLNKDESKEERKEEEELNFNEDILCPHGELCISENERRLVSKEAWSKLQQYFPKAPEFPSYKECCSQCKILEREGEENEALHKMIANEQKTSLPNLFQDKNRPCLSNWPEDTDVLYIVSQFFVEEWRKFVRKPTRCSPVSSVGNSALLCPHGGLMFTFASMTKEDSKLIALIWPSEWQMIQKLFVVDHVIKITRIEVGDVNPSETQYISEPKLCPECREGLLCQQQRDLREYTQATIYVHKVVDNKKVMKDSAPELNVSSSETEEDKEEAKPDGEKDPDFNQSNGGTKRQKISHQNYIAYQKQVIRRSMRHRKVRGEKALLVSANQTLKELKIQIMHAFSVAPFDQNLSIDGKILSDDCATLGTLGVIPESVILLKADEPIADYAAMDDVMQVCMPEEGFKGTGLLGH
Outline: as §1

USP5 = molecular target: T4, USP5 (UniProt P45974)
T4 sequence (whole entry): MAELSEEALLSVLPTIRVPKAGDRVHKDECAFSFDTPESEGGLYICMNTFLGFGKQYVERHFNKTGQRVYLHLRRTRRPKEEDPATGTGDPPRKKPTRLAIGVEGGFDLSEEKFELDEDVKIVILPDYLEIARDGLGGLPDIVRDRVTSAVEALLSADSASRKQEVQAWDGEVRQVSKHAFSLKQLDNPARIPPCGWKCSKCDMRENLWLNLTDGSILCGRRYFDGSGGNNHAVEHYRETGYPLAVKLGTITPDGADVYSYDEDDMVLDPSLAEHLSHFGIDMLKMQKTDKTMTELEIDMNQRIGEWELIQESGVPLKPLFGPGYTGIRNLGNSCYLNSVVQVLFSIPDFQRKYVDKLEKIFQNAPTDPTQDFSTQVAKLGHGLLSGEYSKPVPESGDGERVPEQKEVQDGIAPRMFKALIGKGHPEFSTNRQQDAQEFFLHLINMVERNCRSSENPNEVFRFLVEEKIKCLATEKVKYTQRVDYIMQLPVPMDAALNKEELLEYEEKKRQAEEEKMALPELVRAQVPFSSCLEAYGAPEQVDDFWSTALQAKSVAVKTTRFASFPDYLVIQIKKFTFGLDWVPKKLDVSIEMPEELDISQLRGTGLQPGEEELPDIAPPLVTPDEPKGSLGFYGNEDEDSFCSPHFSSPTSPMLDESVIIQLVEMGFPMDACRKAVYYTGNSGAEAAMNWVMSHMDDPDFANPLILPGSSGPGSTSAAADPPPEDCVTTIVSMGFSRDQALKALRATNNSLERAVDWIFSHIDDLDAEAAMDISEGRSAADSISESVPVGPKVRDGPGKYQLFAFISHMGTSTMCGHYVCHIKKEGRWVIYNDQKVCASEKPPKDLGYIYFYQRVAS
Outline: as §1

USP54 = USP54 (UniProt Q70EL1)
USP54, sequence (Q70EL1 whole entry): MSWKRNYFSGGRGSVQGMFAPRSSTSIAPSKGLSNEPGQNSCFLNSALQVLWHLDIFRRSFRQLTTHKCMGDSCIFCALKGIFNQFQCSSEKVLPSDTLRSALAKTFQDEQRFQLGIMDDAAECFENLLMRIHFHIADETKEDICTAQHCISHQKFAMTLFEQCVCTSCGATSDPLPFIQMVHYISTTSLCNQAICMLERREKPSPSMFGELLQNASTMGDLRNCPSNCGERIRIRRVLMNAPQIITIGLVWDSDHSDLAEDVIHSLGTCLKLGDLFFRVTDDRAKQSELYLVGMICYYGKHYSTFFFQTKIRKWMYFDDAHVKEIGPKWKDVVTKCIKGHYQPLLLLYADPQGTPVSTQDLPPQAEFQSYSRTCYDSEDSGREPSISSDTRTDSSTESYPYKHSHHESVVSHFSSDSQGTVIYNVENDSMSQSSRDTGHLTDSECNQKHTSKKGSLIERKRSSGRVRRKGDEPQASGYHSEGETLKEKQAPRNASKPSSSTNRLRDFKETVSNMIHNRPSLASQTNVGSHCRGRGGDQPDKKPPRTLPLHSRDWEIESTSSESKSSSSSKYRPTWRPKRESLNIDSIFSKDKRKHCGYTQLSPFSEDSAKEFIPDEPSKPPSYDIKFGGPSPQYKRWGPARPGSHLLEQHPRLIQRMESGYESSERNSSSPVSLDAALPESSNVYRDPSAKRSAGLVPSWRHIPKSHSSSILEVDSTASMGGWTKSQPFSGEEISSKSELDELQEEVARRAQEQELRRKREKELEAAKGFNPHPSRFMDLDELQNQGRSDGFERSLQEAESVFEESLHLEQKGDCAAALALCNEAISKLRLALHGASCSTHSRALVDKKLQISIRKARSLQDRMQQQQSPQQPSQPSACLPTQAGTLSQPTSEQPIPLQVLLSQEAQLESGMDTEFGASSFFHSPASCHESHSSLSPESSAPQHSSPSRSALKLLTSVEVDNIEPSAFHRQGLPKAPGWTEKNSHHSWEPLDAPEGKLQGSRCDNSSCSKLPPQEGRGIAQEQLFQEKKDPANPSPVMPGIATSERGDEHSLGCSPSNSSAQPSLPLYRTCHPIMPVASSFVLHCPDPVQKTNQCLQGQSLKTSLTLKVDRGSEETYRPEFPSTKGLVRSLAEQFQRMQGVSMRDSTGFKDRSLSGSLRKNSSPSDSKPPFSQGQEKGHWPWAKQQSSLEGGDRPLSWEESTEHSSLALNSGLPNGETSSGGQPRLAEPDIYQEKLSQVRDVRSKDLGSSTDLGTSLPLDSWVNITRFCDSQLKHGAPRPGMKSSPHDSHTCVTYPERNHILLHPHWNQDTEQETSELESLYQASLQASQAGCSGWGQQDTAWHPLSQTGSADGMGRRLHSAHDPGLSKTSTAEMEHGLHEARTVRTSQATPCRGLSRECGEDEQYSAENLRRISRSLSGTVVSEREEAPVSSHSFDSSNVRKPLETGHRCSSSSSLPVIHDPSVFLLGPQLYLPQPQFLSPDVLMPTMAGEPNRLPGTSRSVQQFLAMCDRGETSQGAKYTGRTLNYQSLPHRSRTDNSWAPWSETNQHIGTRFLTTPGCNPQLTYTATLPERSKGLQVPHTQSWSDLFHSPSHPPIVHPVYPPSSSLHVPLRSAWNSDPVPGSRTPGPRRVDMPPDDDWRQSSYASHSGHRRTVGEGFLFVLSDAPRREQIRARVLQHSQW
Outline: as §1

USP7 = USP7 (UniProt Q93009)
USP7, sequence (Q93009 whole entry, looked up): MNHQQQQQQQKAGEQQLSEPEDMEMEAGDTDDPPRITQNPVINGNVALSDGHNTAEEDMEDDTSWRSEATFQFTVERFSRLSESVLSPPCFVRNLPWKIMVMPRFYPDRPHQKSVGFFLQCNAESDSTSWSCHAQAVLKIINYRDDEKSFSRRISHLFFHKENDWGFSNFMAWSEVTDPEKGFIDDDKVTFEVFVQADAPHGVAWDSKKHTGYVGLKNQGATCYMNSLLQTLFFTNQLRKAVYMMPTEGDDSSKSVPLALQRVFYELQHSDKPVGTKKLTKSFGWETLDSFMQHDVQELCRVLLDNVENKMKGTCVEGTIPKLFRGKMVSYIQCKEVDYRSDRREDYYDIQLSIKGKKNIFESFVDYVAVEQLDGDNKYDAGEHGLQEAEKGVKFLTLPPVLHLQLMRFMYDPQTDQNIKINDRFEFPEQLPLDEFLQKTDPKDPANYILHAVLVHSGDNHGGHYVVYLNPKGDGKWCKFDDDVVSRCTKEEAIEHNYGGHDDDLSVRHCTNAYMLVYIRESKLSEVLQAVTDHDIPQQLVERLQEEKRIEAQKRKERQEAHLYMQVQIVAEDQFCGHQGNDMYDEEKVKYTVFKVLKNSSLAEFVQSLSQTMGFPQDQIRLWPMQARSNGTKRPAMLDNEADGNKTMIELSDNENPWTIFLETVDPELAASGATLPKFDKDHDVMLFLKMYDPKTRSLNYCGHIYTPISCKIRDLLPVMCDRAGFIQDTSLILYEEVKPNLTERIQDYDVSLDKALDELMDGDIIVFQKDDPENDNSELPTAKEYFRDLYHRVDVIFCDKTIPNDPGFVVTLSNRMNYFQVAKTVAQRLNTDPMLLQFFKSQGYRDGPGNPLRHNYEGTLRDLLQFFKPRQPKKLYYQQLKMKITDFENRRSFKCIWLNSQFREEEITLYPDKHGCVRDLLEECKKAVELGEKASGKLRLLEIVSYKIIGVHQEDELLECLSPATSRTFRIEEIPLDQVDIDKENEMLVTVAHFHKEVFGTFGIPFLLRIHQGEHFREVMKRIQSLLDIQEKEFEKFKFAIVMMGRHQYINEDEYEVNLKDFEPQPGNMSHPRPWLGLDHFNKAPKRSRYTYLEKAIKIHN
Outline: as §1

USP8 = molecular target: T5, USP8 (UniProt P40818)
T5 sequence (whole entry): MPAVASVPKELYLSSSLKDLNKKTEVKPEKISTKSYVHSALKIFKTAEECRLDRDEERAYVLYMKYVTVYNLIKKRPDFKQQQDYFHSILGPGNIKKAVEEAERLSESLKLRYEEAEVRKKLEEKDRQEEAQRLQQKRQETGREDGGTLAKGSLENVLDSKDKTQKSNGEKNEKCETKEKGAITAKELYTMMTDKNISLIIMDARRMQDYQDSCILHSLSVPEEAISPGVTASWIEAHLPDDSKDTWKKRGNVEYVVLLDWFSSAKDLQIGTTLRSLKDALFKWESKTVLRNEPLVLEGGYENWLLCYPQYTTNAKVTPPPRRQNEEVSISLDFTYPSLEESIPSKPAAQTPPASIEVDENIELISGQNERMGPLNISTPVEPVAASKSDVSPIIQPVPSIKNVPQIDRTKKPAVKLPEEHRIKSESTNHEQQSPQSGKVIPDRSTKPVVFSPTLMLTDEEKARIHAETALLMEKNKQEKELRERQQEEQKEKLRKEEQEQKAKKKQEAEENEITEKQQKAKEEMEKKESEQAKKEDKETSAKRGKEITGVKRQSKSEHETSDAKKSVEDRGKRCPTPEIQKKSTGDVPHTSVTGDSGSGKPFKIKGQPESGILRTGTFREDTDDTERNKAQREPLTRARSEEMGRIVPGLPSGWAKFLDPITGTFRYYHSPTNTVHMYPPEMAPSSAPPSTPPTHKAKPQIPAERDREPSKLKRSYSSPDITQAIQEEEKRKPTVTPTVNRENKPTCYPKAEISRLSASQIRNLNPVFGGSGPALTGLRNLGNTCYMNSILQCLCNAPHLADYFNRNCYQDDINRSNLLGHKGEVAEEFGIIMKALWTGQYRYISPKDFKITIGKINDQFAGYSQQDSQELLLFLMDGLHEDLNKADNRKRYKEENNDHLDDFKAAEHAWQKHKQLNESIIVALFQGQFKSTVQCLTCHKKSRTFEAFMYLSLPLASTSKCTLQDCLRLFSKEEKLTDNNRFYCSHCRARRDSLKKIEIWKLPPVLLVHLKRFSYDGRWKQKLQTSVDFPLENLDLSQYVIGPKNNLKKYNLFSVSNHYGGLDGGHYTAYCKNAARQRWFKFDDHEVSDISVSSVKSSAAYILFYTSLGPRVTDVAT
Outline: as §1

Measured: log2 ratio of Biotin-Ahx-Ub-VS probe labelling

O=C(CCl)Nc1cc(Cl)ccc1C(=O)O
inactive: USP42 -0.11 | USP46 0.0628 | USP47 0.0765 | USP48 0.232 | USP5 0.436 | USP54 0.0975 | USP7 0.19 | USP8 -0.256
